For 93 compounds, Tm shift relative to glycine control results are on record in PubChem BioAssay AID1259313 (Sanford-Burnham Center for Chemical Genomics, 2017).

The campaign covered roughly 340,000 compounds. About 8,500 (2.5%) were called active. Many of the other results were omitted from the sample, so actives are more common in it than they were. A number with no mark means an inactive call.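 How the source made its calls: active means melting temperature shift of at least 10% of the positive control shift, at one fixed dose; inactive means the rest.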

For this experiment, the system named is Glutamate receptor ionotropic, NMDA 3A (GRIN3A) ligand-binding domain. As to the kind of experiment: binders of NR3A ligand-binding domain, primary screen, biophysical, differential scanning fluorimetry, uHTS (AID 1259313). The conditions noted are these: NR3A LBD differential scanning fluorimetry, at 25 µM, active compounds read high, 0% = protein alone, 100% = glycine-bound protein. In general terms: In DSF a fluorescence change marks the thermal transition of the protein.
On to `CC(C)CN(C(=O)CN1CCN(S(=O)(=O)c2ccccc2)CC1)c1c(N)n(CC(C)C)c(=O)[nH]c1=O`, for which the Tm shift relative to glycine control is -2.36%.

`COCCNC(=O)Cn1cc(C(=O)c2cccs2)c2ccccc21`: the Tm shift relative to glycine control was 4.81%.

Regarding `C=CCOc1c(CNn2cn[nH]c2=S)cccc1OC`, the Tm shift relative to glycine control is 1.48%.

Take `Cc1occc1C(=O)Nc1cccc(S(=O)(=O)N2CCOCC2)c1`: the Tm shift relative to glycine control is 0.26%.

`CCOc1ccc(NC(=O)c2ccc(CSc3nnnn3C)cc2)cc1`: the Tm shift relative to glycine control was 26.8% (active).

On to `Cc1nn(Cc2ccc(Cl)cc2)c(Cl)c1/C=N/NC(=O)c1cccnc1`, for which the Tm shift relative to glycine control was -6.33%.

As to `CCOC(=O)c1ccc(-c2ccc(C(=O)Nc3cccnc3)o2)cc1`, the Tm shift relative to glycine control was -18.8%.

For `CC(=O)NCCC(=O)Nc1cc(S(=O)(=O)N2CCCCC2)ccc1Oc1cccc(C)c1`, the Tm shift relative to glycine control was 1.88%.

As for `O=C(Nc1cccc(Cl)c1)c1cc([N+](=O)[O-])ccc1N1CCN(CCO)CC1`, the Tm shift relative to glycine control is 3.77%.

For `O=C(N/N=C/c1ccc(OCc2ccccc2)cc1)c1ccc(O)cc1`, the Tm shift relative to glycine control is 28.3% (active).

For `COc1cccc(/C=C2\Sc3ccc(C(=O)NCC4CCCO4)cc3N(C)C2=O)c1` (stereo not drawn), the Tm shift relative to glycine control is -11.6%.

In the case of `COc1ccc(CCNC(=O)C(=O)NCc2ccccc2C)cc1OC`, the Tm shift relative to glycine control is -1.17%.

`CC(=O)Nc1ccc(S(=O)(=O)NC2(C(F)(F)F)C(=O)NC(C)=C2C#N)cc1` (stereo not drawn): the Tm shift relative to glycine control was -1.26%.

Consider `Cc1nn(Cc2ccccc2)c2c1C(c1ccccc1)C(C#N)=C(N)O2` (stereo not drawn), for which the Tm shift relative to glycine control was 2.39%.

On to `O=C1COc2ccc(C(=O)COC(=O)c3ccccc3Cl)cc2N1`, for which the Tm shift relative to glycine control is 0%.

On to `C#CCOCCOCCOCCNc1nc(N2CCN(C(=O)Cn3cc(CCO)nn3)CC2)nc(N2CCN(C(=O)[C@H](CCCCN)n3cc(CCCC)nn3)CC2)n1`, for which the Tm shift relative to glycine control is 0.76%.

For the compound `CC(NC(=O)c1ccccc1SCC(=O)N1CCCC1)c1ccccc1` (stereo not drawn), the Tm shift relative to glycine control is 1.13%.

Consider `COc1cc(/C=C/CNC[C@H]2O[C@@H](n3cnc(C(N)=O)n3)[C@H](O)[C@@H]2O)ccc1O`, for which the Tm shift relative to glycine control was -1.5%.

`COc1ccccc1CNC(=O)C1CCN(S(=O)(=O)c2ccc3c(c2)OCCO3)CC1`: the Tm shift relative to glycine control is 6.45%.

As to `Brc1ccccc1CN1CCC(Cc2ccccc2)CC1`, the Tm shift relative to glycine control was 0.68%.

`O=C(COC(=O)c1ccc(F)cc1)NCC1COc2ccccc2O1` (stereo not drawn): the Tm shift relative to glycine control is 0.36%.

With `O=C1OCCN1C(=O)[C@H]1[C@H](c2ccc(F)cc2)C(c2ccccc2)=NN1c1ccc(Br)cc1`, the Tm shift relative to glycine control is 16% (active).

In the case of `CC(=O)NS(=O)(=O)c1ccc(NC(=O)/C=C/c2ccccc2Cl)cc1`, the Tm shift relative to glycine control was -4.31%.

Take `O=C(CNS(=O)(=O)c1ccc2ccccc2c1)Nc1ccc(F)c(F)c1F`: the Tm shift relative to glycine control is 35% (active).

As to `O=[N+]([O-])c1cccc(/C=N/Nc2ncc(Br)cn2)c1`, the Tm shift relative to glycine control was -2.79%.

For `COc1ccccc1/C=N/N1CCN(Cc2ccccc2Cl)CC1`, the Tm shift relative to glycine control was 3.27%.

Regarding `O=C(NCCS(=O)(=O)N1CCN(c2ccccc2)CC1)c1ccco1`, the Tm shift relative to glycine control is 2.13%.

As for `CCN1C(=O)C(=O)N(CC(=O)Nc2cc(C)ccc2C)C1=O`, the Tm shift relative to glycine control was 1.68%.

With `CC(=O)Nc1ccc(C(=O)/C=C/c2ccc[nH]2)cc1`, the Tm shift relative to glycine control is 19.4% (active).

Regarding `COc1ccccc1CNC(=O)c1cc(=O)c2ccccc2o1`, the Tm shift relative to glycine control is -2.39%.

Consider `O=C(NCCc1ccccc1)C(=O)NCC1OCCN1S(=O)(=O)c1cccs1` (stereo not drawn), for which the Tm shift relative to glycine control is 5.49%.

In the case of `CCOC(=O)C1CCN(C(=O)c2cccc(S(=O)(=O)N(CC)c3ccccc3)c2)CC1`, the Tm shift relative to glycine control was 0.33%.

Take `O=C(CSc1ncnc2scc(-c3ccccc3)c12)NCc1ccc2c(c1)OCO2`: the Tm shift relative to glycine control was -0.99%.

As for `COc1ccc(N2CCN(C(=O)CNC(=O)c3ccc(C(C)(C)C)cc3)CC2)cc1`, the Tm shift relative to glycine control is 3.46%.

Regarding `CCN1C(=O)C(CC(=O)Nc2cc(C)ccc2C)SC1=Nc1ccc(S(N)(=O)=O)cc1` (stereo not drawn), the Tm shift relative to glycine control was 14.2% (active).

Regarding `Cc1ccccc1-n1nnc2c(=O)oc3ccccc3c21`, the Tm shift relative to glycine control was 1.45%.

With `O=C(O)c1cccnc1Sc1ncnc2sc3c(c12)CCC3`, the Tm shift relative to glycine control is -2.96%.

For the compound `COC(=O)C1=C(C)NC2=C(C(=O)c3ccccc32)C1c1ccc(-c2ccc(C(=O)O)cc2)o1` (stereo not drawn), the Tm shift relative to glycine control is 30% (active).

For the compound `O=C(/C=C/Sc1ncn[nH]1)c1ccc(Cl)cc1`, the Tm shift relative to glycine control was -1.06%.

`CCCCc1cc(=O)oc2cc(C)cc(OCc3nn[nH]n3)c12`: the Tm shift relative to glycine control was 14.2% (active).

Turning to `CC(C)Nc1nnc(SCC(=O)c2c[nH]c3ccccc23)s1`, the Tm shift relative to glycine control was -3.26%.

With `CCc1cccc(NC(=O)COC(=O)C2CCN(c3ccc(C(F)(F)F)cn3)CC2)c1`, the Tm shift relative to glycine control was 12.6% (active).

Consider `COc1ccc(CC(=O)NCc2nnc(SCC(=O)Nc3nccs3)n2C)cc1`, for which the Tm shift relative to glycine control is 0.45%.

Take `O=C1c2ccccc2C(=O)C1C(=O)C1CC1`: the Tm shift relative to glycine control is 1.97%.

For the compound `CCc1ccc(-c2nn(-c3ccccc3)cc2CSC(=N)N)cc1`, the Tm shift relative to glycine control is -0.35%.

Regarding `CC12CCC(C(=O)N(c3cccc(Cl)c3)C1=O)C2(C)C` (stereo not drawn), the Tm shift relative to glycine control is 18.6% (active).

`O=C(Nc1ccc2nc3n(c(=O)c2c1)CCCC3)c1ccc(Cl)nc1`: the Tm shift relative to glycine control was -1.29%.

On to `O=C(Nc1ccc(Cl)cc1)/C(=C1\CCCN1)[N+](=O)[O-]`, for which the Tm shift relative to glycine control is -1.33%.

In the case of `Cc1n[nH]c(=O)c2c(NC(=O)COC(=O)c3ncc(Cl)c(Cl)c3Cl)oc(C)c12`, the Tm shift relative to glycine control is 4.91%.

`COc1cccc(NC(=O)c2cc(S(=O)(=O)N3CCc4ccccc43)cn2C)c1`: the Tm shift relative to glycine control is 1.72%.

Consider `C=CCNC(=S)N1CCc2[nH]c3ccccc3c2C1`, for which the Tm shift relative to glycine control was -15.2%.

Take `CCC(C)(C)NC(=O)/C=C/c1cc(OC)c(OC)c(S(=O)(=O)N2CCc3ccccc32)c1`: the Tm shift relative to glycine control is 0.08%.

`O=C(/C=C/c1ccc([N+](=O)[O-])o1)NNC(=O)c1ccc(F)cc1`: the Tm shift relative to glycine control is -1.3%.

In the case of `CN(CC(=O)Nc1ccc(Cl)cc1)CC(=O)Nc1cccc2ccccc12`, the Tm shift relative to glycine control is -7.6%.

With `COc1ccc(CCNC(=O)CSc2nnc3ccc(-c4ccncc4)nn23)cc1`, the Tm shift relative to glycine control was -0.92%.

As to `CC(OC(=O)c1cc2ccccc2[nH]1)C(=O)N(C)c1ccccc1` (stereo not drawn), the Tm shift relative to glycine control was -1.09%.

Regarding `NC(=O)c1ccc(NC(=O)COC(=O)c2c3c(nc4ccccc24)/C(=C\c2ccc4c(c2)OCO4)CCC3)cc1`, the Tm shift relative to glycine control was 31.8% (active).

On to `COc1ccc(CCNC(=O)C(=O)NCC2CCNCC2)cc1OC`, for which the Tm shift relative to glycine control was -0.1%.

For the compound `COc1ccc(/C=C(/CC(=O)Nc2ccc(C)cc2)c2nc3ccccc3s2)cc1`, the Tm shift relative to glycine control is -2.24%.

Turning to `O=C(Cn1nnc(-c2ccccc2)n1)N/N=C/c1ccc(-c2ccc(Cl)cc2)o1`, the Tm shift relative to glycine control is 384% (active).

As for `NC(=O)C1CCN(CC(O)CSc2ccc(F)cc2)CC1` (stereo not drawn), the Tm shift relative to glycine control is -0.69%.

As to `CCOc1ccc(N/C=C/C(=O)c2ccccc2)cc1`, the Tm shift relative to glycine control is -12.3%.

For `NCC(=O)c1cccc2ccc[n+]([O-])c12`, the Tm shift relative to glycine control is 7.2%.

In the case of `Cc1c(S(=O)(=O)N2CC(C)CC(C)C2)c(=O)n(C)c(=O)n1C` (stereo not drawn), the Tm shift relative to glycine control was 11.1% (active).

Regarding `C=CCNC(=O)c1ccccc1NC(=O)c1ccc(Cl)c(S(=O)(=O)Nc2cccc(C)c2C)c1`, the Tm shift relative to glycine control was 16% (active).

With `COc1ccc(C(=O)N2CCC(C(=O)Nc3cccc(C)c3)CC2)cc1OC`, the Tm shift relative to glycine control was -0.09%.

With `O=C(NCCc1ccccc1Cl)C1CCC(=O)N(CCCc2ccccc2)C1` (stereo not drawn), the Tm shift relative to glycine control is 3.05%.

For the compound `Cc1ccc(NN=C2C(=O)OC(C)(C)OC2=O)c(C)c1`, the Tm shift relative to glycine control is -1.21%.

With `N#CCC(=O)N/N=C/c1cn(Cc2ccc3ccccc3c2)c2ccccc12`, the Tm shift relative to glycine control was 8.21%.

In the case of `COc1ccc(S(=O)(=O)N2CCN(c3ncnc4c(-c5ccccc5)nsc34)CC2)cc1`, the Tm shift relative to glycine control is -1.19%.

Turning to `O=c1[nH]c2cccnc2n(CCNc2ncc(C(F)(F)F)cc2Cl)c1=O`, the Tm shift relative to glycine control is -2.11%.

For the compound `OCCNc1nc2ccccc2n1-c1ncnc2sc3c(c12)CCC3`, the Tm shift relative to glycine control was 19.1% (active).

In the case of `O=C(CCn1nnc2ccccc21)OCC(=O)c1ccc([N+](=O)[O-])cc1`, the Tm shift relative to glycine control is -0.44%.

As to `O=c1[nH]c(CSc2ncc(-c3ccc(F)cc3)n2Cc2ccco2)nc2ccccc12`, the Tm shift relative to glycine control was -0.27%.

Regarding `c1cnc(N2CCN(c3ccc4ccccc4n3)CC2)nc1`, the Tm shift relative to glycine control was -1.6%.

For the compound `CCc1cc(=O)oc2cc(C)cc(OC(C)C(=O)O)c12` (stereo not drawn), the Tm shift relative to glycine control was -0.34%.

Consider `O=C(COC(=O)C1CC2CCCC(C1)C2=O)NC(=O)c1ccccc1` (stereo not drawn), for which the Tm shift relative to glycine control was -1.22%.

`COc1cc(CNC2CCCCC2)c(Br)cc1OC1CCCC1`: the Tm shift relative to glycine control was -0.72%.

Consider `COc1cc2c(cc1OC)C(C(=O)Nc1cc(C)c(OC)c(C)c1)CC(=O)N2` (stereo not drawn), for which the Tm shift relative to glycine control was 0.68%.

On to `O=C(Nc1ccccc1)c1cc2ccccc2[nH]1`, for which the Tm shift relative to glycine control is 20.5% (active).

As for `Cc1ccc(S(=O)(=O)N2CCN(CC(=O)N/N=C/c3ccc(Br)s3)CC2)cc1`, the Tm shift relative to glycine control is 0.82%.

As for `CCn1c(Cc2cccs2)nnc1SCC(=O)c1ccc(C)cc1`, the Tm shift relative to glycine control is 11.2% (active).

In the case of `COc1ccc(Cc2nnc(N/N=C/c3ccccc3O)[nH]c2=O)cc1OC`, the Tm shift relative to glycine control is -2.87%.

As to `COc1ccc(NC(=O)C2=CC(c3ccc(OC)c(OC)c3)=NS(=O)(=O)N2C)cc1`, the Tm shift relative to glycine control was -11.9%.

Regarding `COc1ccc(NC(C(=O)Nc2cccc(C(C)=O)c2)c2ccccc2)cc1` (stereo not drawn), the Tm shift relative to glycine control was -15.9%.

In the case of `COc1ccc([C@H]2CC(=O)C=C(/C=C/c3ccc(Cl)cc3)C2)cc1`, the Tm shift relative to glycine control was 25.2% (active).

On to `CC(=O)Nc1ccc(NC(=O)COc2ccc(S(=O)(=O)NC(C)c3ccccc3)cc2)cc1` (stereo not drawn), for which the Tm shift relative to glycine control was 0.44%.

As to `Cc1nc2ccccc2n1CC(=O)N/N=C/c1cccs1`, the Tm shift relative to glycine control is -4.96%.

Regarding `CCC(C(=O)OCC(=O)Nc1c(Cl)cc(Cl)cc1Cl)c1ccccc1` (stereo not drawn), the Tm shift relative to glycine control is -8.02%.

`Cc1ccccc1Nc1nnc(SCC(=O)c2cc3ccccc3o2)s1`: the Tm shift relative to glycine control is -23.4%.

Take `O=C(CN1CCOc2ccccc21)N1CCC(Cc2ccccc2)CC1`: the Tm shift relative to glycine control is -1.44%.

`COC(=O)Cn1c(=NC(=O)c2cc(OC)c(OC)c(OC)c2)sc2cc(OC)ccc21`: the Tm shift relative to glycine control was 4.34%.

As to `C/C=C/C(=O)OCc1csc(CC(=O)Nc2ccccc2C)n1`, the Tm shift relative to glycine control is -1.3%.
